# Test results taken from PubChem BioAssay (NCI).
# Values joined by “and” are separate entries in the source; they are usually repeats but may differ in a detail not shown here. Equal entries are not always repeated. The panel holds about 83,000 compounds, 20% with a hit somewhere; the sample as a whole holds those more often.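 Step 1: grow cells in 96-well plates. Step 2: add test compound at a single concentration. Step 3: incubate 48 h. Step 4: record percent growth.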 Active and inactive are the calls of the source. The calls were made as follows: active = growth percent below 10; inactive = the rest.
# Assays:
# Assay in all cases: NCI-60 one-dose screen, 48 h (100 = growth as untreated, 0 = no growth, -100 = all killed)
# SR leukemia = conditions: 10 µM unless noted
# RPMI-8226 leukemia = conditions: 10 µM
# OVCAR-8 ovarian = conditions: 10 µM
# OVCAR-5 ovarian = conditions: 10 µM
# OVCAR-4 ovarian = conditions: 10 µM
# SK-OV-3 ovarian = conditions: 10 µM
# IGROV1 ovarian = conditions: 10 µM
# OVCAR-3 ovarian = conditions: 10 µM
# HS 578T breast = conditions: 10 µM
# NCI/ADR-RES ovarian = conditions: 10 µM
# BT-549 breast = conditions: 10 µM
# MDA-MB-435 melanoma = conditions: 10 µM
# SW-620 colon = conditions: 10 µM
# MCF7 breast = conditions: 10 µM
# HCT-116 colon = conditions: 10 µM
# HCC-2998 colon = conditions: 10 µM
# KM12 colon = conditions: 10 µM
# T-47D breast = conditions: 10 µM
Structure (SMILES),growth (SR leukemia),growth (RPMI-8226 leukemia),growth (OVCAR-8 ovarian),growth (OVCAR-5 ovarian),growth (OVCAR-4 ovarian),growth (SK-OV-3 ovarian),growth (IGROV1 ovarian),growth (OVCAR-3 ovarian),growth (HS 578T breast),growth (NCI/ADR-RES ovarian),growth (BT-549 breast),growth (MDA-MB-435 melanoma),growth (SW-620 colon),growth (MCF7 breast),growth (HCT-116 colon),growth (HCC-2998 colon),growth (KM12 colon),growth (T-47D breast)
CC(=O)Nc1cc(C)ccc1C,98.8% (inactive),117% (inactive),104% (inactive),102% (inactive),104% (inactive),102% (inactive),108% (inactive),102% (inactive),90.4% (inactive),103% (inactive),112% (inactive),102% (inactive),96.4% (inactive),105% (inactive),96.9% (inactive),100% (inactive),97.4% (inactive),–
CCCCCCCCCCCC[N+](C)(C)Cc1ccccc1,4.5% (active),-48.3% (active),11.9% (inactive),55.6% (inactive),3.85% (active),34.9% (inactive),-49.2% (active),-0.287% (active),43.2% (inactive),96.8% (inactive),-21.1% (active),11.7% (inactive),45.2% (inactive),15.1% (inactive),21.5% (inactive),17.8% (inactive),-63.7% (active),14.2% (inactive)
CS(=O)(=O)OC1CC(n2ccc(=O)[nH]c2=O)OC1COC(c1ccccc1)(c1ccccc1)c1ccccc1 (stereo not drawn),78% (inactive),101% (inactive),104% (inactive),98% (inactive),106% (inactive),106% (inactive),92% (inactive),100% (inactive),112% (inactive),113% (inactive),99.4% (inactive),125% (inactive),105% (inactive),97.3% (inactive),92.9% (inactive),106% (inactive),93.5% (inactive),96.7% (inactive)
Clc1cc(Cl)c(Cl)nn1,72% (inactive),75.6% (inactive),94.1% (inactive),115% (inactive),109% (inactive),95.2% (inactive),107% (inactive),114% (inactive),101% (inactive),107% (inactive),82.8% (inactive),105% (inactive),–,86.3% (inactive),86.2% (inactive),119% (inactive),105% (inactive),79.3% (inactive)
NNc1ccc2ccccc2c1,82.3% (inactive) and 94.9% (inactive),92.8% (inactive) and 97.2% (inactive),97.8% (inactive) and 96.2% (inactive),92.3% (inactive) and 93% (inactive),89.9% (inactive) and 88.2% (inactive),76.3% (inactive) and 91.1% (inactive),83% (inactive) and 103% (inactive),92.1% (inactive) and 99.6% (inactive),96.1% (inactive) and 98.9% (inactive),97.1% (inactive) and 101% (inactive),96.4% (inactive),98.8% (inactive) and 103% (inactive),96.1% (inactive),74.8% (inactive) and 80.2% (inactive),102% (inactive) and 90.2% (inactive),98% (inactive),74.3% (inactive) and 98.7% (inactive),–
Nc1c2ccccc2nc2ccccc12,0.28% (active) and 18.5% (inactive) and 24.2% (inactive),43.6% (inactive) and -28.8% (active) and 43.7% (inactive),-30.4% (active) and 38.1% (inactive) and 29.2% (inactive),78.4% (inactive) and 55.4% (inactive),4.83% (active) and 33.8% (inactive) and 56.2% (inactive),18.9% (inactive) and 40% (inactive) and 34.1% (inactive),13.6% (inactive) and -40.3% (active) and 32.2% (inactive),3.88% (active) and 52.9% (inactive),44.9% (inactive) and 27.5% (inactive) and 82.2% (inactive),7.27% (active) and 43.1% (inactive) and 37% (inactive),33.8% (inactive) and 69.9% (inactive) and 83.1% (inactive),6.39% (active) and 30% (inactive) and 48.5% (inactive),2.21% (active) and 14.3% (inactive) and 26.8% (inactive),2.34% (active) and 7.36% (active) and 9.98% (active),7.6% (active) and 17.9% (inactive) and 18.2% (inactive),37.9% (inactive) and 24.7% (inactive) and 40.8% (inactive),19.1% (inactive) and 46.2% (inactive),13.3% (inactive) and 30.4% (inactive) and 32.3% (inactive)
CCCC1CCC(=C2C(=O)CCC2=O)O1 (stereo not drawn),96.5% (inactive) and 78.2% (inactive),119% (inactive) and 113% (inactive),112% (inactive),96.8% (inactive) and 97% (inactive),98.2% (inactive),104% (inactive) and 110% (inactive),121% (inactive),101% (inactive) and 94% (inactive),109% (inactive) and 97.8% (inactive),108% (inactive) and 106% (inactive),86.3% (inactive) and 106% (inactive),94.8% (inactive) and 95.4% (inactive),105% (inactive),91.9% (inactive) and 118% (inactive),91.9% (inactive) and 107% (inactive),104% (inactive) and 99.1% (inactive),105% (inactive) and 108% (inactive),–
CCC(C)(C)c1cc(O)c(C(C)(C)CC)cc1O,45.1% (inactive),22.3% (inactive),65.9% (inactive),49.2% (inactive),28% (inactive),57.2% (inactive),64.8% (inactive),37.2% (inactive),31.9% (inactive),39.2% (inactive),10.7% (inactive),27.7% (inactive),31.8% (inactive),18.4% (inactive),16.6% (inactive),–,55.3% (inactive),–
